# Data as given in PubChem BioAssay (NCI).
# About 83,000 compounds went through this panel and 20% of them were active in at least one assay; those are over-represented in the sample as a whole.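 A percent growth of 40 corresponds to 60% growth inhibition; 0 means no net growth; -100 means all cells died. Active threshold: below 10.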 Values without a mark were called inactive. Activity calls are given as the source filed them.
# Assays:
# Test in all cases: NCI-60 one-dose screen, 48 h (100 = growth as untreated, 0 = no growth, -100 = all killed)
# Settings in all cases: 10 µM unless noted
# RPMI-8226 leukemia = test system: RPMI-8226 leukemia
# OVCAR-8 ovarian = test system: OVCAR-8 ovarian
# OVCAR-5 ovarian = test system: OVCAR-5 ovarian
# OVCAR-4 ovarian = test system: OVCAR-4 ovarian
# SK-OV-3 ovarian = test system: SK-OV-3 ovarian
# IGROV1 ovarian = test system: IGROV1 ovarian
# OVCAR-3 ovarian = test system: OVCAR-3 ovarian
# HS 578T breast = test system: HS 578T breast
# NCI/ADR-RES ovarian = test system: NCI/ADR-RES ovarian
# T-47D breast = test system: T-47D breast
Structure (SMILES),growth (RPMI-8226 leukemia),growth (OVCAR-8 ovarian),growth (OVCAR-5 ovarian),growth (OVCAR-4 ovarian),growth (SK-OV-3 ovarian),growth (IGROV1 ovarian),growth (OVCAR-3 ovarian),growth (HS 578T breast),growth (NCI/ADR-RES ovarian),growth (T-47D breast)
N#Cc1ccc(/C=N/NC(=O)c2[nH]c3ccc(Br)cc3c2-c2ccccc2)s1,-7.36% (active),2.33% (active),54.5%,54.6%,22.6%,17.3%,33.3%,23.3%,9.75% (active),58.8%
CCOC(=O)c1c(Nc2ccccc2)nn2c(-c3ccco3)c(C#N)cnc12,79.3%,82.1%,109%,86.6%,109%,100%,131%,72%,80%,87.8%
COc1ccc(/C=N/NC(=O)c2[nH]c3ccc(Br)cc3c2-c2ccccc2)o1,12.5%,-12.2% (active),39.9%,68%,38.1%,19.7%,16.6%,11.5%,19.9%,78.4%
Cn1cc(-c2cc(N)n3nc(-c4cn(C)c5ccc(F)cc45)cc3n2)c2cc(F)ccc21,13.5%,20%,88.5%,23.6%,128%,42.7%,-0.991% (active),18.5%,66.5%,22.5%
OC1CCN(CCCOc2c3ccccc3nc3c2oc2ccccc23)CC1,-24% (active),-44.9% (active),-8.63% (active),4.9% (active),-10.8% (active),-37.2% (active),-18.7% (active),8.94% (active),-17.9% (active),1.32% (active)
Cc1nc2cnc(N)c(C#Cc3cncc(C(=O)Nc4ccc(Cl)c(C(F)(F)F)c4)c3)c2nc1C,-10.2% (active),69.7%,54.5%,65.2%,120%,16.9%,39.3%,35.4%,63.9%,109%
CC(=O)Oc1ccccc1C(=O)Nc1ccc(C(=O)/C=C/c2ccncc2)cc1,-25.8% (active),82.4%,64.4%,87.5%,111%,10.3%,33.2%,69.5%,91.8%,53.4%
CSCCC(C(=O)O)N1C(=O)/C(=C/c2ccc(O)c(O)c2)SC1=S (stereo not given),110%,108%,94.6%,101%,110%,98.9%,111%,104%,108%,95.1%
O=C(N/N=C/c1cccs1)c1[nH]c2ccc(Br)cc2c1-c1ccccc1,3.64% (active),3.38% (active),46.1%,72.2%,36%,18%,21.5%,27.2%,17.8%,68.4%
C#C[C@]1(O)CC[C@H]2[C@@H]3CC=C4c5sc(Nc6ccc(Cl)cn6)nc5CC[C@]4(C)[C@H]3CC[C@@]21C,-21.2% (active),49.6%,75.8%,65.3%,35.9%,71.5%,74.3%,-2.9% (active),54.1%,68.8%
Clc1ccc(-c2cn3cc(Cc4ccc(Cl)c(Cl)c4)sc3n2)cc1,90.9%,75.5%,83.6%,56.1%,106%,62.5%,97.5%,94.1%,88.9%,50.4%
O=C1Nc2cc(Cl)ccc2/C1=C\c1ccc(OCc2ccc(Br)cc2F)cc1,-24.3% (active),-36.7% (active),6.67% (active),-54.3% (active),-36.9% (active),-88.8% (active),-64.7% (active),-26.1% (active),-0.106% (active),-23.9% (active)
Cc1nc(-c2cc3ccccc3oc2=O)ccc1C(=O)/C=C/c1ccccn1,-36.3% (active),69.3%,60.7%,85.2%,116%,7% (active),46.9%,80.3%,77.4%,52.1%
COc1cc(/C=C/C(=O)c2cc(OC)c(OC)c(OC)c2)ccc1OCc1ccccc1,-12.4% (active),16.8%,47%,41.2%,88.1%,35.3%,26%,88.9%,14.4%,41.8%
N#Cc1c(-c2ccc(Cl)cc2)nc(SCc2ccccc2)nc1N1CCNCC1,23%,65.6%,92.1%,85.2%,113%,46.9%,50%,91.1%,65.6%,65.6%
COc1ccc(NC(=O)c2sc3nc(-c4cnccn4)cc(-c4cccs4)c3c2N)cc1,74.2%,71.7%,93.1%,82.1%,23.1%,86.3%,76.8%,73.7%,78.2%,67.8%
O=C(c1ccc(Cl)cc1)C1[C@H](c2ccc(Cl)cc2)[C@@H](c2ccccc2)NC12C(=O)Nc1ccc(Br)cc12 (stereo not given in full),18.2%,38.3%,52.8%,44.6%,101%,35.9%,25.5%,58.2%,28.8%,31.2%
Cn1ccnc1C(=O)/C=C/c1ccc(NC(=O)Nc2ccc(F)cc2)cc1,13.2%,15.8%,57.7%,76.2%,52.8%,43.1%,56.5%,17.6%,43.8%,42.8%
CC(C)(O)c1cncc(-c2ccc3ncnc(N4CCc5cc(F)c(Cl)cc54)c3c2)c1,6.02% (active),25.9%,25.9%,20.2%,1.96% (active),-35.7% (active),5.16% (active),-8.48% (active),31.1%,4.63% (active)
CC(C)(C)Nc1nc2c(OCCc3ccccc3)cccn2c1-c1ccc(Cl)cc1,-16.1% (active),26.3%,29.4%,18.2%,42.2%,23.8%,6.36% (active),70.3%,4.99% (active),8.79% (active)
CN(C)CCCNc1c2ccc(Cl)cc2nc2c1oc1ccc(Cl)cc12,-27.2% (active),-78.6% (active),-7.04% (active),0.544% (active),60.5%,-64.3% (active),-52.6% (active),60.9%,2.92% (active),84.4%
COc1cc(OC)c(S(=O)(=O)NNC(=O)c2ccncc2)cc1C(=O)/C=C/c1ccc(C)cc1,20.3%,88.3%,110%,91.3%,101%,72.7%,81%,80.5%,107%,72.7%
CCOC(=O)c1csc(NC(=O)CSc2nc3sc4c(c3c(=O)n2-c2ccc(Cl)cc2)CCCC4)n1,92.5%,97.6%,97.9%,103%,135%,89.6%,138%,97.3%,107%,87%
COc1ccc(/C=N/NC(=O)c2[nH]c3ccc(Br)cc3c2-c2ccccc2)s1,7.49% (active),12.3%,51.2%,75.5%,25.7%,18%,22.8%,29.9%,15.8%,73.2%
Clc1ccc2oc3c(NCCCN4CCOCC4)c4ccccc4nc3c2c1,11.4%,23.3%,30%,36.9%,57.8%,16.9%,64.5%,37.8%,29.2%,51.7%
c1ccc2c(NCCCN3CCOCC3)c3oc4ccccc4c3nc2c1,-14.4% (active),-71.7% (active),1.26% (active),7.86% (active),-9.67% (active),-16.7% (active),-19.6% (active),5.28% (active),7.98% (active),21.1%
Cc1cccc2sc(/N=C(\N)C(Br)Br)nc12,2.19% (active),32.7%,41.2%,64.7%,87.5%,-65.7% (active),29.2%,37.2%,17.6%,41.4%
